This is an account of results in PubChem BioAssay.

Active and inactive are the calls of the source.

Test [1] in a line: optical density shifts of acrAB sulA E. coli – strain DRC41, OD650, 48 h, E. coli filamentation inducer project, primary screen (AID 1152).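 Further: E. coli MC1000 strain DRC41 lacking acrAB efflux pump and sulA.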 As to conditions: higher = more signal, called active from +8 up or from −8 down.
Test [2] can be described thus: probe aLefty1 binding on compound microarray – biochemical, small-molecule microarray, 635/667 nm fluorescence, primary screen (AID 1153).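 Further: score merges spot fluorescence with signal-to-noise ratio from the scanned slide images.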 As to conditions: higher = more signal.
Test [3] can be described thus: plasmodial surface anion channel blockers, osmotic lysis – cell-based, P. falciparum Indochina, OD700, 1 h, primary screen (AID 1154). As to conditions: P. falciparum Indochina infected RBC osmotic lysis, higher = more signal, called active from +8 up or from −8 down.
Test [4] can be described thus: plasmodial surface anion channel blockers, osmotic lysis – cell-based, P. falciparum Indochina, OD700, 2 h, primary screen (AID 1155).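 Further: lysis reports solute entry through the parasite surface anion channel PSAC.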 The following applies: P. falciparum Indochina infected erythrocytes, higher = more signal, called active from +8 up or from −8 down.
Test [5] is described as follows: changes in parasitized red cell lysis, either direction – P. falciparum Indochina, OD700, 3 h, PSAC antagonist project, primary screen (AID 1156). As to conditions: P. falciparum-infected erythrocytes, osmotic lysis, higher = more signal, called active from +8 up or from −8 down.
The nature of test [6]: plasmodial surface anion channel blockers, osmotic lysis – cell-based, P. falciparum Indochina, OD700, 18 h, primary screen (AID 1157). As to conditions: P. falciparum Indochina infected erythrocytes, osmotic lysis OD700, 18 h; higher = more signal, called active from +8 up or from −8 down.
Test [7] is described as follows: S6 kinase pathway phospho-S6 level changes – cell-based, A549, cytoblot, luminescence, serum-stimulated, primary screen (AID 1158).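 Further: serum-stimulated A549 lung adenocarcinoma cells; signal is phosphorylated S6 detected by cytoblot immunostaining with HRP secondary.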 The following applies: 5 h, higher = more signal.
Test [8] deals with NADPH oxidase 2 (Homo sapiens) (UniProt P04839). Nature of the test: compounds shifting NOX2 Amplex Red fluorescence – cell-based, HEK293-NOX2, PMA-stimulated, NOX inhibitor project, primary screen (AID 1159). Further: test concentration not given here. The following applies: 45 min, higher = more signal, called active from +8 up or from −8 down.
Chain of NADPH oxidase 2 (Homo sapiens) (P04839 whole entry, looked up): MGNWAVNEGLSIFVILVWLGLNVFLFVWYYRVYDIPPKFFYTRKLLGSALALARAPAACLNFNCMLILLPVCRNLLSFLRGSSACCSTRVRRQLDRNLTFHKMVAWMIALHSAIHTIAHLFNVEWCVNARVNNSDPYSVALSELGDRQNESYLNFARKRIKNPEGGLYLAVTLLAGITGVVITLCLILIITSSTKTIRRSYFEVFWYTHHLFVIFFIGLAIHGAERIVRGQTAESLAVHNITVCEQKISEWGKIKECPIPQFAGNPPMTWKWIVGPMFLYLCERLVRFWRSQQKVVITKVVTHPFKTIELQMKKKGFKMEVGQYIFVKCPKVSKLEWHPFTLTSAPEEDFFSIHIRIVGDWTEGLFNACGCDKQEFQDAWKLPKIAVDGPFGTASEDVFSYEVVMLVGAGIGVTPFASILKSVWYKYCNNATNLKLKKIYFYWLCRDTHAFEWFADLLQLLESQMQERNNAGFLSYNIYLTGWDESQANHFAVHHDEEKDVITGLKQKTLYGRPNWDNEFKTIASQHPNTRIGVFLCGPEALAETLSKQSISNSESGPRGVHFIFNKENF
The target in test [9] is NADPH oxidase 4 (Homo sapiens) (UniProt Q9NPH5). Nature of the test: compounds shifting NOX4 Amplex Red fluorescence – cell-based, HEK293-NOX4, tetracycline-induced, NOX inhibitor project, primary screen (AID 1160). The following applies: HEK293-NOX4, Amplex Red H2O2 fluorescence, 45 min; higher = more signal, called active from +8 up or from −8 down.
Chain of NADPH oxidase 4 (Homo sapiens) (Q9NPH5 whole entry, looked up): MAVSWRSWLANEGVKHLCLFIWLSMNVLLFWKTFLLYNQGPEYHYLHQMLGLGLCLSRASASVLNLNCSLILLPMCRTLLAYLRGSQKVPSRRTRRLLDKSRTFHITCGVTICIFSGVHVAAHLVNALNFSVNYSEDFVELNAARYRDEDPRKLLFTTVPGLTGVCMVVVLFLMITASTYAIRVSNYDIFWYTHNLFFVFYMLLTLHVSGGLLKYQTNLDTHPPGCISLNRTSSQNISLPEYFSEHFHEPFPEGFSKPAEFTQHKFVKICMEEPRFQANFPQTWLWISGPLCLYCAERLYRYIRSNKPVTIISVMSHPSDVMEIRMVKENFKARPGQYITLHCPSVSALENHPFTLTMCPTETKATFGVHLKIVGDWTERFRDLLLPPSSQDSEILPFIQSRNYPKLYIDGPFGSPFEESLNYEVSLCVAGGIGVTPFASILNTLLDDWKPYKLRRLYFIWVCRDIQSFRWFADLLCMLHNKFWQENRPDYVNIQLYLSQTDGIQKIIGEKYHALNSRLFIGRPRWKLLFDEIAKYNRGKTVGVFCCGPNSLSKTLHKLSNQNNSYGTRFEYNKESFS
For test [10], the target named is NADPH oxidase 5 (Homo sapiens) (UniProt Q96PH1). Briefly: compounds shifting NOX5 Amplex Red fluorescence – cell-based, HEK293-NOX5, NOX inhibitor project, primary screen (AID 1161). The following applies: HEK293-NOX5, ionomycin, 45 min, higher = more signal.
Chain of NADPH oxidase 5 (Homo sapiens) (Q96PH1 whole entry, looked up): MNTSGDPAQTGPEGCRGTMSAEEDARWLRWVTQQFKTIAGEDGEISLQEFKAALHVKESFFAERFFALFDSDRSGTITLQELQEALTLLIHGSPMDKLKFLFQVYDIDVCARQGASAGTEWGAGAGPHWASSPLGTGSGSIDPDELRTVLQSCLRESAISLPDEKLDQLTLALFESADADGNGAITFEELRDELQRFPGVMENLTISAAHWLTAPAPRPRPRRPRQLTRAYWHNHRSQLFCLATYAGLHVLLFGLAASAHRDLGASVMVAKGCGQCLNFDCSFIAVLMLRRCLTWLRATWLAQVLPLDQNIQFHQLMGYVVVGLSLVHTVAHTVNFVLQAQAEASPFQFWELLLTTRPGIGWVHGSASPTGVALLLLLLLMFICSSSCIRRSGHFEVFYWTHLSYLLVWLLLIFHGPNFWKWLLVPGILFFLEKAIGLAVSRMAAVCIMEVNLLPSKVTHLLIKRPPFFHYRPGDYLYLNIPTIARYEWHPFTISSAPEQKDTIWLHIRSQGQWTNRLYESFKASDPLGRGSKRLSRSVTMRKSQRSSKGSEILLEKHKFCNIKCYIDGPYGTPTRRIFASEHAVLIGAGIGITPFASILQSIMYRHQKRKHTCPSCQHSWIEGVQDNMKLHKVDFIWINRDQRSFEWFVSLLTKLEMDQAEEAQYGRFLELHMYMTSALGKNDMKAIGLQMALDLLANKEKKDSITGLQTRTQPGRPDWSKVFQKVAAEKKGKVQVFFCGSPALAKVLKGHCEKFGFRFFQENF
Test [11] is described as follows: compound effects on lung adenocarcinoma cell viability – A549, calcein-AM fluorescence, 48 h, basal, profiling panel (AID 1162). Further: test concentration not given here. As to conditions: higher = more signal.
Test [12] can be described thus: compound effects on differentiated 3T3-L1 adipocyte viability – cell-based, 3T3-L1 adipocytes, calcein-AM fluorescence, 48 h, basal, profiling panel (AID 1163). Further: test concentration not given here. As to conditions: 3T3-L1 adipocytes viability, higher = more signal.
Test [13] can be described thus: compound effects on hepatocellular carcinoma cell viability – HepG2, calcein-AM fluorescence, 48 h, basal, profiling panel (AID 1164). Further: test concentration not given here. The following applies: higher = more signal.
A short description of test [14]: compound effects on multiple myeloma cell viability – MM1S, calcein-AM fluorescence, 48 h, basal, profiling panel (AID 1165). Further: test concentration not given here. As to conditions: higher = more signal.
Test [15] can be described thus: calcein-AM signal in unstimulated myeloma cells – cell-based, calcein-AM fluorescence, 48 h, PK04 Diversity Set, profiling panel (AID 1166).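 Further: cells grown under basal conditions without added stimulus; test concentration not given here.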 As to conditions: RPMI8226 myeloma viability, higher = more signal.
Test [16] is described as follows: JC-1 mitochondrial signal, unstimulated HepG2 cells – cell-based, JC-1 fluorescence, 24 h, 100 nL compound, profiling panel (AID 1167). Further: test concentration not given here. The following applies: HepG2 mitochondrial potential, higher = more signal.
Test [17] can be described thus: JC-1 mitochondrial signal, unstimulated adipocytes – cell-based, JC-1 fluorescence, 3T3-L1 adipocytes, 24 h, 100 nL compound, profiling panel (AID 1168). Further: test concentration not given here. The following applies: JC-1 mitochondrial fluorescence, higher = more signal, called active from +8 up or from −8 down.
Test [18] can be described thus: JC-1 mitochondrial signal, unstimulated myeloma cells – cell-based, JC-1 fluorescence, RPMI8226, 24 h, 100 nL compound, profiling panel (AID 1169). Further: test concentration not given here. The following applies: JC-1 mitochondrial potential fluorescence, higher = more signal.
Test [19] in a line: JC-1 mitochondrial signal, unstimulated MM1S myeloma – cell-based, JC-1 fluorescence, 24 h, 100 nL compound, profiling panel (AID 1170). Further: test concentration not given here. As to conditions: MM1S mitochondrial potential, higher = more signal.
The nature of test [20]: resazurin metabolic signal in A549 cells – cell-based, resazurin fluorescence, 24 h, PK04 Diversity Set, profiling panel (AID 1171). Further: test concentration not given here. As to conditions: A549 viability, higher = more signal, called active from +8 up or from −8 down.

As for `CO[C@H]1O[C@H](CO)[C@@H](OC(=O)Nc2cccc(F)c2)[C@H](OC(=O)Nc2ccccc2)[C@@H]1OC(=O)Nc1ccccc1`, the z-score is -1.17 (inactive) in test [1]; 8.61 (active) in test [3]; 1.93 (inactive) in test [4]; -0.476 (inactive) in test [5]; 1.4 (inactive) in test [6]; 0.646 in [7]. The z-score in test [8] is -1.12 (inactive); in [9], -0.322 (inactive); in test [10], -1.08; in test [11] it was -1.61; in test [12], 0.18; in test [13], -2.08. For the same molecule, the z-score in test [14] is -3.43; in [15], -4.24; in [16], -0.702; in test [17], -1.66 (inactive); in test [18], -1.22; in test [19], -1.07. Also, in [20], the z-score was -3.16 (inactive). In test [2], this molecule gave a composite z-score of 0.22.

For `CC(C)C(=C=CC[C@@H](O)c1ccc(OCCO)cc1)C[C@@H](O)c1ccccn1`, the z-score in test [1] is -0.197 (inactive); in test [3], 6.54 (inactive); in test [4] it was 0.977 (inactive); in test [5], 0.166 (inactive); in test [6], 0.479 (inactive); in [7] it was -0.652. Further, the z-score was 0.0116 (inactive) in test [8]; 0.26 (inactive) in [9]; -0.124 in test [10]; -0.343 in [11]; -1.03 in test [12]; 0.411 in test [13]. Also, the z-score is -0.473 in [14]; -0.3 in test [15]; -0.737 in test [16]; 0.00461 (inactive) in test [17]; 0.0263 in [18]; -0.698 in [19]. Besides, the z-score in test [20] is -0.287 (inactive). For the same molecule, the composite z-score in test [2] is -0.101.

As for `CCCC[C@@H]1C[C@H]1[C@@H](NC(=O)c1ccco1)c1ccccc1C(F)(F)F`, the z-score in [1] is -1.91 (inactive); in test [3] it was 0.233 (inactive); in test [4] it was 0.105 (inactive); in test [5] it was -0.104 (inactive); in test [6], 0.471 (inactive); in test [7], -0.278. Also, the z-score was -0.295 (inactive) in test [8]; -1.28 (inactive) in [9]; -1.26 in test [10]; -2.09 in [11]; -1.51 in [12]; -0.489 in [13]. The z-score was -1.1 in test [14]; -0.484 in test [15]; -1.7 in [16]; -1.22 (inactive) in test [17]; -0.583 in test [18]; -0.481 in test [19]. Also, the z-score in test [20] is -0.26 (inactive). Moreover, the composite z-score in test [2] turned out to be 2.47.

Take `COCCCNC(=O)[C@@H]1c2ccccc2C(=O)N(Cc2ccccc2Cl)[C@H]1c1ccc(CO)cc1`: the z-score in test [1] was 2.51 (inactive); in [3] it was 1.62 (inactive); in [4], 0.293 (inactive); in test [5] it was 0.621 (inactive); in test [6] it was 0.11 (inactive); in [7], -0.0671. For the same molecule, the z-score in [8] is -0.285 (inactive); in [9], 0.986 (inactive); in [10], 0.306; in [11] it was 0.897; in [12], -0.137; in test [13] it was 1.84. Besides, the z-score in [14] was 0.448; in test [15] it was 1.28; in test [16] it was 2.87; in test [17], 0.385 (inactive); in test [18], -0.21; in test [19], 0.418. Also, in test [20], the z-score is -0.028 (inactive). Further, the composite z-score in [2] was -0.121.

Regarding `C=CCOC(=O)[C@@H]1[C@H]2C(=O)O[C@H](c3ccccc3)[C@H](c3ccccc3)N2[C@H](c2ccc(OCCOC(=O)[C@H]3C[C@H]4C(=O)N5CCC[C@H]5C(=O)N4[C@H]3c3ccc(O)cc3)cc2)[C@@]12C(=O)Nc1ccc(I)cc12`, the z-score in test [1] was 0.371 (inactive); in test [3], 1.37 (inactive); in [4], -0.552 (inactive); in [5] it was 0.777 (inactive); in [6] it was -1.37 (inactive); in test [7] it was 0.718. Besides, the z-score in test [8] was 0.986 (inactive); in [9], 1.1 (inactive); in test [10] it was 1.36; in test [11], 0.0077; in [12] it was 0.205; in [13] it was -1.02. Moreover, the z-score in test [14] was -1.75; in [15], -1.31; in test [16] it was -1.7; in [17] it was 1.24 (inactive); in test [18], -0.81; in test [19], -1.27. Also, in [20], the z-score was -0.685 (inactive). Moreover, in test [2], the composite z-score is 0.19.

Turning to `Cc1ccc(S[C@]2(C(=O)NCCCN(C)C)CC(=O)N(Cc3ccccc3C(F)(F)F)[C@@H]2c2ccc(CO)cc2)cc1`, the z-score in test [1] was 0.674 (inactive); in test [3] it was 0.926 (inactive); in test [4], 0.479 (inactive); in test [5] it was 0.298 (inactive); in [6] it was -0.0133 (inactive); in test [7] it was 0.104. In addition, the z-score in [8] was -6.22 (inactive); in test [9] it was 0.165 (inactive); in [10] it was 0.526; in test [11] it was 0.397; in [12], -0.22; in test [13], 0.41. Also, the z-score in [14] is 0.306; in [15], 0.595; in test [16], 1.47; in [17], 0.0218 (inactive); in test [18], 0.139; in test [19] it was 0.427. Besides, the z-score in [20] is -0.515 (inactive). The composite z-score in [2] turned out to be 0.337.

With `C=CCNC(=O)[C@@H]1[C@H]2C(=O)O[C@H](c3ccccc3)[C@H](c3ccccc3)N2[C@H](c2ccc(O)cc2)[C@@]12C(=O)Nc1ccc(C#CCNC(N)=O)cc12`, the z-score in test [1] is -1.29 (inactive); in test [3], 0.448 (inactive); in [4] it was -0.261 (inactive); in test [5], -0.519 (inactive); in test [6], 0.32 (inactive); in test [7], -0.203. Also, the z-score in [8] was 0.334 (inactive); in [9], -0.211 (inactive); in [10], 0.0297; in test [11] it was 0.0067; in test [12], 1.09; in test [13], 0.767. The z-score was -0.925 in test [14]; -0.179 in test [15]; -1.14 in test [16]; -1.07 (inactive) in test [17]; -0.994 in test [18]; 0.435 in test [19]. Besides, in test [20], the z-score was 0.552 (inactive). This molecule came in with a composite z-score in test [2] of 0.186.

For the molecule `COC(=O)[C@@]1(Cc2ccc(OC)cc2)[C@H]2c3cc(C(=O)N4CCCC4)n(Cc4ccc(C)c(F)c4F)c3C[C@H]2CN1C(=O)c1ccccc1`, the z-score was -0.548 (inactive) in test [1]; 3.76 (inactive) in test [3]; 0.233 (inactive) in test [4]; 0.894 (inactive) in test [5]; 1.08 (inactive) in test [6]; 0.105 in test [7]. For the same molecule, the z-score in test [8] was 0.705 (inactive); in [9] it was 1.23 (inactive); in [10], -3.41; in [11], 0.842; in [12], 0.0891; in [13], 0.682. Also, the z-score was -1.59 in [14]; -2.66 in test [15]; 3.41 in test [16]; -0.411 (inactive) in test [17]; -0.735 in test [18]; -1.51 in test [19]. Also, the z-score in test [20] was -0.268 (inactive). Also, the composite z-score in test [2] amounted to 0.378.

In the case of `CN1C(=O)C2C=CC(C(O)C#Cc3ccccc3)N(N3CCCCC3)C2C1=O` (stereo not given), the z-score in test [1] is -0.381 (inactive); in [3] it was 1.24 (inactive); in test [4], 1.09 (inactive); in test [5], 0.83 (inactive); in [6], 1.17 (inactive); in [7], -0.726. Moreover, the z-score in test [8] was -0.23 (inactive); in [9] it was 0.191 (inactive); in [10] it was -0.26; in test [11], -0.388; in test [12], -0.382; in test [13], -0.149. Also, the z-score in [14] is 0.241; in test [15], 0.609; in test [16], -0.242; in [17], 0.567 (inactive); in test [18] it was 0.382; in test [19], -0.547. In addition, the z-score in test [20] is -0.913 (inactive). The molecule also yielded a composite z-score in [2] of 0.807.
